Source: PubChem BioAssay
For some of these results: Entries with a potency or affinity are not part of this list. The source made the active and inactive calls.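 How the source made its calls, unless noted: active means signal rise over 3 SD above mean of control wells given weak agonist, in both repeats and first screen; inactive means the rest.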

How the values were obtained:
[1] = test system: TRPC4 beta (transient receptor potential cation channel C4), mouse; experiment: activators of mouse TRPC4 channel, confirmation, cell-based, Fluo4 calcium, HEK293 TRPC4beta/mu-opioid, duplicates, 10 µM (AID 2426;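 active means fluorescence ratio normalized to control raised more than 50% in primary screen plus both repeat runs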;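 further: percent rise of integrated ratio over buffer wells lacking compound which define 0%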); details: Fluo4 calcium fluorescence, at 10 µM; hits give high values
[2] = test system: transient receptor potential cation channel C4 beta (TRPC4), mouse; experiment: activators of mouse TRPC4 channel, confirmation, cell-based, second round, Fluo4, HEK293 TRPC4beta/mu-opioid, 1 µM (AID 2461;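 active means primary screen active and over 50% activation in each of two duplicate runs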;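 on activation: 0% = wells without test compound as baseline of integrated fluorescence ratio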); details: Fluo4 calcium fluorescence, at 1 µM; hits give high values
[3] = test system: TRPC4 (transient receptor potential cation channel C4 beta), mouse; experiment: positive allosteric modulators of mouse TRPC4, confirmation, cell-based, second round, Fluo-4, HEK293 TRPC4beta/mu-opioid, 1 µM (AID 2554;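 active means primary screen hit whose fluorescence ratio, in both repeats, exceeds the weak agonist control mean by 3 SD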); details: DAMGO EC20, Fluo-4 calcium flux, at 1 µM; hits give high values
[4] = test system: TRPC4 beta (transient receptor potential cation channel C4), mouse; experiment: positive allosteric modulators of mouse TRPC4, confirmation, cell-based, Fluo-4, HEK293 TRPC4beta/mu-opioid (AID 2555;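 active means primary screen hit whose calcium fluorescence ratio, in both repeats, exceeds the weak agonist control mean by 3 SD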); details: DAMGO EC20, Fluo-4 calcium flux, at 10 µM; hits give high values
[5] = target: Short transient receptor potential channel 4 (Mus musculus) (UniProt Q9QUQ5); experiment: inhibitors of mouse TRPC4 channel, confirmation, cell-based, Fluo4, HEK293 TRPC4beta/mu-opioid (AID 2636;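 active means calcium signal cut by more than 3 SD below the full-agonist control yet still positive, in both repeats and the earlier primary screen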); details: DAMGO, Fluo4 calcium flux, at 10 µM; hits give high values
Short transient receptor potential channel 4 (Mus musculus), sequence (Q9QUQ5 whole entry, looked up): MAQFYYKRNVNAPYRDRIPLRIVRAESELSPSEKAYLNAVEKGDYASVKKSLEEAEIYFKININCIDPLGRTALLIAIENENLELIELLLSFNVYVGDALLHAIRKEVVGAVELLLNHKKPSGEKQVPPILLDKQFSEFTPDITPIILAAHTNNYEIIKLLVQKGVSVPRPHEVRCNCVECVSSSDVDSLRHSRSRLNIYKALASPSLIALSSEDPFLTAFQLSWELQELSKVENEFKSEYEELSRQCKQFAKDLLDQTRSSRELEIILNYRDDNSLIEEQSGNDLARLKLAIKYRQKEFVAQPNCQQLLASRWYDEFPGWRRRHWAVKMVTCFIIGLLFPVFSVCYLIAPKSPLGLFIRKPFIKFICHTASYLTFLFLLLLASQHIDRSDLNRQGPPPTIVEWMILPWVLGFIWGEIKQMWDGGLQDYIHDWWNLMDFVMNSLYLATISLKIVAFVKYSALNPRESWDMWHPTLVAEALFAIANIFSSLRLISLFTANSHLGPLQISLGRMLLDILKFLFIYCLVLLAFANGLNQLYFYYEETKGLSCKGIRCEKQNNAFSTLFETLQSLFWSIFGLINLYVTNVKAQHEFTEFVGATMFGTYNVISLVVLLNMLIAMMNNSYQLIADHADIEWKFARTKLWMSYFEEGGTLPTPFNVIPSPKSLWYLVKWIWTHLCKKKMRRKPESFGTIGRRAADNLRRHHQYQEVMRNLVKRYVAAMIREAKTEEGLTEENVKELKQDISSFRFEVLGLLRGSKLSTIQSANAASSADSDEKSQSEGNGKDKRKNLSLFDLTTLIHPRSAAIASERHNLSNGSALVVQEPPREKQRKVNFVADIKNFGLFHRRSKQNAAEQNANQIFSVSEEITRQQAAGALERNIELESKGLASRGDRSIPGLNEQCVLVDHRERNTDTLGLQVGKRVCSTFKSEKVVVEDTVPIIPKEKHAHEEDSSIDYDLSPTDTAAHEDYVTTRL

[6] = target: Short transient receptor potential channel 4 (Mus musculus) (UniProt Q9QUQ5); experiment: inhibitors of mouse TRPC4 channel, confirmation, cell-based, second round, Fluo4, HEK293 TRPC4beta/mu-opioid, 1 µM (AID 2637;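 active means calcium signal ratio cut to more than 3 SD under the fully stimulated control mean yet still positive, in both repeats and the primary screen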); details: Fluo4 calcium flux, DAMGO, at 1 µM; hits give high values
[7] = target: Short transient receptor potential channel 4 (Mus musculus) (UniProt Q9QUQ5); experiment: TRPC4 positive allosteric modulators, dose response, cell-based, HEK293 TRPC4/mu-opioid, Fluo-4 calcium, EC20 DAMGO (AID 434941;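 active means earlier screen potentiator hit that boosts the TRPC4 ion channel at some dose, with a dose response; inactive means no potentiation, no dose response, or not a prior hit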;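 further: calcium entry triggered by an EC20 dose of DAMGO at the co-expressed mu-opioid receptor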)
[8] = target: Short transient receptor potential channel 4 (Mus musculus) (UniProt Q9QUQ5); experiment: mouse TRPC4 channel inhibitors, dose response, cell-based, HEK293 TRPC4/mu-opioid, Fluo-4 calcium (AID 434942;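 active means primary screen inhibitor hit that blocks the TRPC4 channel at some tested dose, yielding a dose curve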)
[9] = target: Short transient receptor potential channel 6 (Mus musculus) (UniProt Q61143); experiment: inhibition of mouse TRPC6 channel, confirmation, selectivity assay for TRPC4 inhibitor project, cell-based, HEK293, membrane potential dye, duplicate (AID 434948;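 active means active in primary screen and both duplicates, each dropping signal beyond three positive-control SD with fluorescence still positive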); details: HEK293 TRPC6, membrane potential dye fluorescence, at 10 µM, stimulated with maximal-effect acetylcholine; hits give high values
Short transient receptor potential channel 6 (Mus musculus), sequence (Q61143 whole entry, looked up): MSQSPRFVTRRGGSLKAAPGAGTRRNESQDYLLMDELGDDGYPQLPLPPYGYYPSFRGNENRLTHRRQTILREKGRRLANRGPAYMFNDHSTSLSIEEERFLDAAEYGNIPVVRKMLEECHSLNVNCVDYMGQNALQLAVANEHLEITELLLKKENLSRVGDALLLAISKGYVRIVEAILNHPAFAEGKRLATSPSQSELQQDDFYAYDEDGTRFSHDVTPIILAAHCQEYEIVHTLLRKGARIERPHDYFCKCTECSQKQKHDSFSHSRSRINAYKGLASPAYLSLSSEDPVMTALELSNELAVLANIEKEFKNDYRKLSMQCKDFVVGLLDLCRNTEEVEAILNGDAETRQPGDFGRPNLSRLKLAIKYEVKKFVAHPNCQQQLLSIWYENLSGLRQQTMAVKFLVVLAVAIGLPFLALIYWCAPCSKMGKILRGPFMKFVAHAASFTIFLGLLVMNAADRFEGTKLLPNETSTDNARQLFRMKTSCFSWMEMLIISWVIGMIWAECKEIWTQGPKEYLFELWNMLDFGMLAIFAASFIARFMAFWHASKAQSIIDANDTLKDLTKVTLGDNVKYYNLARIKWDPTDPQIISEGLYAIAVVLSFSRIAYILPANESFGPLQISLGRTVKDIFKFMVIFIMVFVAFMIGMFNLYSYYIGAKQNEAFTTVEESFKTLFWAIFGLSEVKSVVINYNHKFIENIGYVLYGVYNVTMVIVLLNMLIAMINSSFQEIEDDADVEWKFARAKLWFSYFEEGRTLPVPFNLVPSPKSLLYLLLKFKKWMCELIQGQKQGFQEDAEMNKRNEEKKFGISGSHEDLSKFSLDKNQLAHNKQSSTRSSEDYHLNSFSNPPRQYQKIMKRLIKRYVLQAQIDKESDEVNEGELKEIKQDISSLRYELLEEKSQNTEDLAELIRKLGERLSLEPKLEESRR

[10] = target: Short transient receptor potential channel 6 (Mus musculus) (UniProt Q61143); experiment: activation of mouse TRPC6 channel, confirmation, selectivity assay for TRPC4 activator project, cell-based, HEK293, membrane potential dye, duplicate (AID 434950;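 active means membrane potential signal rise above negative control mean plus 3 SD in both duplicates, also active in the earlier TRPC4 screen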;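 on activation: 0% = buffer only wells and 100% = acetylcholine maximal-effect wells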); details: HEK293 TRPC6, membrane potential fluorescence, at 10 µM; hits give high values
[11] = target: Short transient receptor potential channel 6 (Mus musculus) (UniProt Q61143); experiment: TRPC6 potentiation by TRPC4 potentiator hits, confirmation, selectivity assay for TRPC4 potentiator project, HEK293 cells, membrane potential dye, duplicate (AID 434952;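 active means compound raising the membrane signal above positive-control mean plus 3 SD in both repeats, and a primary screen hit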); details: HEK293 TRPC6, membrane potential dye fluorescence, at 10 µM, maximal acetylcholine added after compound; hits give high values
[12] = target: Short transient receptor potential channel 4 (Mus musculus) (UniProt Q9QUQ5); experiment: calcium flux activators in TRPC4/5HT1a cells, counter-screen for TRPC4 activator project, cell-based, second counter screen, HEK293 TRPC4/5HT1a, Fluo-4 (AID 434977;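 active means calcium signal rise above buffer-control mean plus 5 SD in both duplicates, and also a hit in the primary screen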;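 on activation: plate controls were assay buffer for no effect and maximal serotonin response for full effect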); details: Fluo-4 calcium flux, at 10 µM; hits give high values
[13] = calcium flux inhibitors in TRPC4/5HT1a cells, confirmation, counter-screen for TRPC4 inhibitor project, cell-based, second counter screen, HEK293 TRPC4/5HT1a, Fluo-4 (AID 434978;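 active means primary screen active whose calcium signal fell more than 3 SD beyond the full-serotonin control mean in both duplicate plates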;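 further: serotonin given first at submaximal then at maximal dose after compound preincubation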); details: Fluo-4 calcium flux, at 10 µM, serotonin added to trigger calcium flux; hits give high values
[14] = test system: TRPC4 (mouse), co-expressed with 5HT1a in HEK293; experiment: calcium flux potentiators in TRPC4/5HT1a cells, confirmation, counter-screen for TRPC4 potentiator project, cell-based, second counter screen, HEK293 TRPC4/5HT1a, Fluo-4 (AID 434979); details: Fluo-4 calcium flux, at 10 µM, serotonin added at its EC20 dose; hits give high values
[15] = calcium flux activation in mu-opioid HEK293 cells, confirmation, counter-screen for TRPC4 activator project, cell-based, HEK293 mu-opioid receptor line (AID 449723;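 active means hit in primary screen, with calcium signal over 5 SD above buffer well mean in both duplicates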;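 further: counter screen cells carry the mu-opioid receptor alone and lack TRPC4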); details: Fluo-4 calcium fluorescence, at 10 µM; hits give high values
[16] = calcium flux enhancement in mu-opioid HEK293 cells, confirmation, counter-screen for TRPC4 allosteric potentiator project, cell-based, HEK293 mu-opioid receptor line (AID 449724;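 active means calcium signal rise more than 3 SD above the low-dose agonist control mean, in both duplicate plates and the primary screen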); details: Fluo-4 calcium flux, at 10 µM, compound added before EC20 DAMGO stimulus; hits give high values

COc1ccc(C)c(NC(=O)NCCc2cnc[nH]2)c1
active: activation [1] 152% | activation [10] 33% | activation [12] 56.4%
inactive: outcome [2] | outcome [3] | outcome [4] | outcome [5] | outcome [6] | outcome [7] | outcome [8] | outcome [9] | outcome [11] | outcome [13] | outcome [14] | outcome [15] | outcome [16]

Cc1csc2c(N3CCN(C(=O)Nc4ccccc4)CC3)ncnc12
inactive: outcome [2] | outcome [3] | outcome [4] | outcome [5] | outcome [6] | outcome [7] | outcome [8] | outcome [9] | outcome [10] | outcome [11] | outcome [13] | outcome [14] | outcome [15] | outcome [16]
active: activation [1] 99% | activation [12] 48.3%

CC1CC(C)CN(CCCNS(=O)(=O)c2cc(Br)cc3c2N(C(=O)C2CC2)CC3)C1 (configuration not stated)
active: activation [1] 139% | activation [2] 114% | activation [10] 30% | activation [12] 64.6%
inactive: outcome [3] | outcome [4] | outcome [5] | outcome [6] | outcome [7] | outcome [8] | outcome [9] | outcome [11] | outcome [13] | outcome [14] | outcome [15] | outcome [16]

Cc1csc2c(N3CCN(C(=O)Nc4ccc(OC(F)(F)F)cc4)CC3)ncnc12
active: activation [1] 75% | activation [12] 43.3%
inactive: outcome [2] | outcome [3] | outcome [4] | outcome [5] | outcome [6] | outcome [7] | outcome [8] | outcome [9] | outcome [10] | outcome [11] | outcome [13] | outcome [14] | outcome [15] | outcome [16]

CCn1c(CN2CCN(Cc3ccc(C)cc3)C(CCO)C2)nc2ccccc21 (configuration not stated)
active: activation [1] 129% | activation [2] 73% | activation [10] 61.5% | activation [12] 32.4%
inactive: outcome [3] | outcome [4] | outcome [5] | outcome [6] | outcome [7] | outcome [8] | outcome [9] | outcome [11] | outcome [13] | outcome [14] | outcome [15] | outcome [16]

O=[N+]([O-])c1cc(C(F)(F)F)ccc1N1CCCNCC1
inactive: outcome [2] | outcome [5] | outcome [6] | outcome [7] | outcome [8] | outcome [9] | outcome [10] | outcome [11] | outcome [13] | outcome [15] | outcome [16]
active: activation [1] 77% | potentiation [3] 21% | potentiation [4] 26% | activation [12] 30.2% | potentiation [14] 30.6%

Cc1ccc(NC(=O)CNCC(c2ccccc2)N(C)C)cc1F (configuration not stated)
inactive: outcome [2] | outcome [3] | outcome [4] | outcome [5] | outcome [6] | outcome [7] | outcome [8] | outcome [9] | outcome [11] | outcome [12] | outcome [13] | outcome [14] | outcome [15] | outcome [16]
active: activation [1] 95% | activation [10] 44%
